Compound activity (PubChem BioAssay)
PD-1 reversal = reversal of PD-1 mediated T-cell inhibition | primary human CD4 T cells, PD-L1 beads, CellTiter-Glo 96 h | activation, % (test concentration not listed) | 29,000 tested, under 10 active; call rule not given here
U2OS ROS induce = raises reactive oxygen species in U2OS cancer cells; U2OS ROS induction, H2DCF-DA fluorescence; ROS induction (% of piperlongumine), % at 10 µM; 46,000 compounds, 2% hits; in the data active = ROS induction above about 79%, passing the limit was not always enough; inconclusive = no clear call, values can overlap the other calls
NOMO-1 viab = STK33 inhibitor candidate reducing NOMO-1 cell viability. NOMO-1 AML viability, CellTiter-Glo luminescence, 72 h. inhibition, % (no concentration beside the values). 37,000 compounds, 7.5% hits; in the data active = inhibition above about 80%; inconclusive = no clear call, values can overlap the other calls
Numbers stand for hits; 0 = inactive; ? = inconclusive; - = no result shown. This excerpt belongs to a sample that is enriched for hits.

SMILES | PD-1 reversal | U2OS ROS induce | NOMO-1 viab
C[C@@H]1CN([C@@H](C)CO)C(=O)c2cccc(NC(=O)Nc3ccc(F)cc3)c2O[C@@H]1CN(C)S(=O)(=O)c1ccc(Cl)cc1 | 0 | 0 | 82
CC(C)Nc1cnn(C23CC4CC(CC(C4)C2)C3)c(=O)c1Cl | - | 0 | -
CC1(C)CC(NC(=O)c2ccc(-n3cnnn3)cc2)CC(C)(C)N1 | - | 0 | -
C[C@]12CCC3c4ccc(O)cc4CC[C@H]3C1CC[C@H]2O (some centres undefined) | 0 | 0 | 96
c1nc(NCC2CCCO2)c2sc3nc(N4CCCCC4)c4c(c3c2n1)CCCC4 (centres undefined) | 0 | 0 | 0
Cc1cc(C)cc(NC(=O)COc2ccc3cc(-c4ccccc4)c(=O)oc3c2)c1 | 0 | 0 | 0
O=C(CS(=O)c1ccccc1[N+](=O)[O-])Nc1cccc(C(F)(F)F)c1 (centres undefined) | 0 | 0 | 0
CC1(C)CC[C@]2(C(=O)O)CC[C@]3(C)C(=CCC4[C@@]5(C)CC[C@H](O[C@@H]6O[C@H](C(=O)O)[C@@H](O[C@@H]7OC[C@@H](O)[C@H](O)[C@H]7O)[C@H](O)[C@H]6O)C(C)(C)C5CC[C@]43C)C2C1O (some centres undefined) | 0 | 0 | 0
COc1ccc(NC(=O)Nc2cccc3c2O[C@@H](CN(C)C(=O)Nc2ccc(C(F)(F)F)cc2)[C@H](C)CN([C@@H](C)CO)C3=O)cc1 | 0 | 0 | 0
C/C=C(/C)C(=O)O[C@H]1[C@H](OC(=O)/C=C/c2ccccc2)[C@@]23C(CC1(C)C)[C@]1(CCC4[C@@]5(C)CC[C@H](O[C@@H]6O[C@H](C(=O)O)[C@@H](O)[C@H](O[C@@H]7O[C@H](CO)[C@H](O)[C@H](O)[C@H]7O[C@@H]7O[C@@H](C)[C@H](O)[C@@H](O)[C@H]7O[C@@H]7OC[C@](O)(CO)[C@H]7O)[C@H]6O[C@@H]6O[C@H](CO)[C@H](O)[C@H](O)[C@H]6O)C(C)(C)C5CC[C@@]4(C)[C@]1(C)C[C@H]2O)O[C@H]3O (some centres undefined) | 0 | 0 | 120
C[C@@H]1CN([C@@H](C)CO)C(=O)c2cccc(NC(=O)Nc3ccc(F)cc3)c2O[C@H]1CN(C)S(=O)(=O)c1ccc(Cl)cc1 | - | 0 | 0
C[C@H]1CN([C@@H](C)CO)C(=O)c2cc(NC(=O)Nc3ccc(F)cc3)ccc2O[C@H]1CN(C)Cc1ccccc1 | - | 0 | 0
C[C@H](CO)N1C[C@H](C)[C@@H](CN(C)Cc2ccc(Oc3ccccc3)cc2)Oc2ccc(NC(=O)Nc3cccc4ccccc34)cc2C1=O | 0 | 0 | 104
C[C@H]1CN([C@@H](C)CO)C(=O)c2cccc(NC(=O)c3nc4ccccc4s3)c2O[C@H]1CN(C)Cc1ccc(Oc2ccccc2)cc1 | 0 | 95 | 0
COc1cccc(CN(C(=S)NCc2ccccc2)c2ccc(F)c(Cl)c2)c1O | - | 0 | -
COc1ccc(NC(=O)CN(c2ccc(C)cc2)S(=O)(=O)c2ccc(OC)cc2)cc1 | - | 0 | -
COc1cc(NC(=O)COc2ccccc2Cl)ccc1NC(=O)c1cc2ccccc2o1 | 0 | 0 | 103.7
C=CCSc1c2c(c(C#N)c3nc4ccccc4n13)CCC2 | 0 | 103 | 0
CC1CCc2c(sc3nc(-c4cc5ccccc5oc4=O)[nH]c(=O)c23)C1 (centres undefined) | - | 0 | -
O=C1N=C(N2CCOCC2)SC1=C1CCCC1 | - | 0 | -
COC(=O)/C=C1/C(=O)N/C(=N\c2nc(C)cc(C)n2)N1c1cccc(C)c1 | 0 | 103 | 0
FC(F)(F)c1ccc(-c2csc(-c3ccc(-c4csnn4)cc3)n2)cc1 | - | 0 | -
C=CCNC(=O)[C@@H]1[C@H]2C(=O)O[C@H](c3ccccc3)[C@H](c3ccccc3)N2[C@H](c2ccc(O)cc2)[C@@]12C(=O)N(C(=O)OCCOC)c1ccccc12 | - | 0 | -
CC(C)NC(=O)C(C)n1c2ccccc2c2cnn(C)c(=O)c21 (centres undefined) | - | 0 | -
CC(C)c1ccc(NS(=O)(=O)Cc2ccccc2)cc1 | - | 0 | -
SMILES | PD-1 reversal | U2OS ROS induce | NOMO-1 viab
C[C@@H]1CN([C@H](C)CO)C(=O)c2cccc(NC(=O)Nc3ccc(C(F)(F)F)cc3)c2O[C@@H]1CN(C)Cc1ccc(Oc2ccccc2)cc1 | - | 0 | 107
C[C@@H]1O[C@@H](O[C@H]2[C@H](O[C@H]3[C@H](O)[C@@H](C(=O)O)O[C@@H](O[C@H]4CC[C@@]5(C)C(CC[C@]6(C)C5CC[C@]57OC[C@@]8(CCC(C)(C)CC85)[C@H](O)C[C@]76C)C4(C)C)[C@@H]3O[C@@H]3O[C@H](CO)[C@@H](O[C@@H]4OC[C@@H](O)[C@H](O)[C@H]4O)[C@H](O)[C@H]3O)O[C@H](CO)[C@H](O)[C@@H]2O)[C@H](O)[C@H](O)[C@H]1O (some centres undefined) | 0 | 0 | 0
O=C(COc1ccc(S(=O)(=O)N2CCOCC2)cc1)Nc1ccc(Cl)c(C(F)(F)F)c1 | 0 | 0 | 129
Fc1ccccc1N1CCN(CCCNc2nc(=S)[nH]c3ccccc23)CC1 | - | 0 | -
C=C1C(=O)O[C@@H]2/C=C(/COC(C)=O)CC/C=C(/CO)CC[C@@H]12 | 0 | 0 | 117
C[C@@H]1CN([C@H](C)CO)C(=O)Cc2cc(NC(=O)CCCN(C)C)ccc2O[C@@H]1CN(C)CC1CCCCC1 | 0 | 93 | 0
C[C@H](CO)N1C[C@H](C)[C@@H](CN(C)Cc2ccc(-c3ccccc3)cc2)Oc2ccc(NC(=O)Nc3ccc(F)cc3)cc2C1=O | 0 | 0 | 0
C[C@H]1CN([C@@H](C)CO)C(=O)c2cc(NC(=O)C3CCCCC3)ccc2O[C@@H]1CN(C)Cc1ccc(-c2ccccc2)cc1 | 0 | ? | 100
CCOc1ccc(N=c2ccc3ccccc3n2C)cc1 | - | 0 | -
Clc1cccc(Nc2nnc(Cc3cccnc3)c3ccccc23)c1 | - | 0 | -
C[C@H]1CN([C@@H](C)CO)C(=O)Cc2cc(NC(=O)Nc3ccccc3)ccc2O[C@H]1CN(C)S(=O)(=O)c1ccc(Cl)cc1 | 0 | 0 | 113
Cc1cc(C)nc(/N=C2\NC(=O)CC(C(=O)O)N2c2ccc(F)c(Cl)c2)n1 (centres undefined) | 0 | 0 | 0
Cc1ncoc1C(=O)Nc1ccc(C(N)=O)cc1 | - | 0 | -
c1ccc2c(CSc3nc4ccccc4s3)cccc2c1 | - | 0 | -
C[C@H](CO)N1C[C@H](C)[C@@H](CN(C)C(=O)Nc2ccc(C(F)(F)F)cc2)Oc2c(NC(=O)c3nc4ccccc4s3)cccc2C1=O | 0 | 0 | 0
CO[C@@]12[C@H](COC(N)=O)C3=C(C(=O)C(C)=C(N)C3=O)N1C[C@@H]1N[C@@H]12 | 0 | 0 | 142
CN(C)/C=C/C(=O)c1ccc2c(c1)CCC(C)(C)O2 | 0 | 0 | 121
COc1ccc(S(=O)(=O)Nc2ccc3c(c2)CC(=O)N([C@H](C)CO)C[C@@H](C)[C@@H](CN(C)Cc2ccc(C(F)(F)F)cc2)O3)cc1 | 0 | 0 | 119
CC1=C(C(=O)Nc2ccc(F)cc2)C(c2ccc(F)cc2)C2=C(CC(c3ccccc3)CC2=O)N1 (centres undefined) | - | 0 | -
COc1cc2c(cc1OC)CN(S(=O)(=O)c1ccc3c(c1)CCC(C)(C)O3)CC2 | - | 0 | -
COc1cc(/C=C2/SC(=Nc3cc(C)cc(C)c3)NC2=O)cc(Br)c1OC | 0 | 0 | 120
O=C(Nc1ccccc1)c1scc2c1CCCC2 | - | 0 | -
CC(C)C(=O)NCCSc1c(-c2ccccc2)[nH]c2ccccc12 | - | 0 | -
C[C@@H]1CCCCO[C@@H](CN(C)C(=O)Nc2cccc3ccccc23)[C@@H](C)CN([C@H](C)CO)C(=O)c2cc(NS(=O)(=O)c3ccc(F)cc3)ccc2O1 | - | 0 | 0
C[C@@H]1CN([C@@H](C)CO)C(=O)c2cc(NC(=O)Cc3cn(C)c4ccccc34)ccc2O[C@@H]1CN(C)Cc1ccc(Cl)c(Cl)c1 | 0 | 0 | 92
SMILES | PD-1 reversal | U2OS ROS induce | NOMO-1 viab
CCCCn1c(Br)nc2c1c(=O)[nH]c(=O)n2C | 0 | 0 | 0
CCOc1ccc2c(c1)-c1c(ssc1=S)C(C)(C)N2C | 0 | 0 | 86
C[C@@H]1CN([C@H](C)CO)C(=O)c2cccc(NC(=O)Nc3ccc4c(c3)OCO4)c2O[C@@H]1CN(C)Cc1ccc(Oc2ccccc2)cc1 | - | 0 | 0
Oc1c(C(Nc2cccnc2)c2ccc(Cl)cc2)ccc2cccnc12 (centres undefined) | 0 | 0 | 120
O=C(CSCc1ccccc1)Nc1ccc(-c2nc3cccnc3s2)cc1 | - | 0 | -
C[C@H](CO)N1C[C@H](C)[C@@H](CN(C)Cc2ccc(C(=O)Nc3ccccc3N)cc2)Oc2c(NC(=O)c3ccncc3)cccc2C1=O | 0 | 0 | 0
